Bead autofluor: compound fluorescence in toxin protease inhibitor counterscreen; compound autofluorescence counterscreen, microsphere flow cytometry; hits give high values; fluorescence intensity (no concentration beside the values); 3.1% of 360,000 active; AID 624483; in the data active = fluorescence intensity above about 16000; inconclusive = no clear call, values can overlap the other calls
Anthrax LF inh2: inhibitors of Bacillus anthracis lethal factor protease; inhibition, % at 10 µM; multiplex microsphere protease cleavage assay, LF; 0.12% of 360,000 active; AID 588501; note: plate controls were buffer without enzyme for full effect and enzyme alone for no effect
BoNT F protease: BoNT F light chain protease inhibition; inhibition, % at 10 µM; Multiplex microsphere protease cleavage assay, flow cytometry; 0.22% of 360,000 active; in the data active = inhibition above about 35%, passing the limit was not always enough; inconclusive = no clear call, values can overlap the other calls; note: plate controls were buffer without enzyme for full effect and enzyme alone for no effect
PfHsp40 yeast: compounds rescuing yeast from Plasmodium falciparum HSP40 toxicity. S. cerevisiae expressing PfHsp40, growth rescue, ATP luminescence. growth rescue, % at 12.5 µM. 0.68% of 340,000 active. AID 504582; in the data active = growth rescue above about 28%, passing the limit was not always enough; inconclusive = no clear call, values can overlap the other calls;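 note: yeast W303a lacking pdr1 and pdr3 grown in galactose medium; growth measured after three days at 30 °C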
BoNT-A LC inh2: inhibitors of Botulinum neurotoxin A light chain protease; inhibition, % at 10 µM; multiplex microsphere protease substrate cleavage, flow cytometry; 0.17% of 360,000 active; note: plate controls were buffer without enzyme for full effect and enzyme alone for no effect
MazF activator: increases E. coli MazEF RNase cleavage of RNA; P0AE70; FAM/BHQ RNA-DNA oligo cleavage fluorescence, 5 h; activation, % at 20 µM; 0.32% of 350,000 active; AID 504720; in the data active = activation above about 50%
* hit, by the source's call; ? = inconclusive; nt = not tested or not shown. In the library only some 4.3% were active in any assay of this set; here they are far more common. Cut-off read from the data, not from the text of the source, unless noted: active = inhibition above about 30%; inconclusive = no clear call, values can overlap the other calls; inactive = below that.

SMILES	Bead autofluor	Anthrax LF inh2	BoNT F protease	PfHsp40 yeast	BoNT-A LC inh2	MazF activator
CCCCOC(=O)Nc1ccc(C(=O)OC)cc1	21923*	-2	1	0	0	10
CCOc1ccc(S(=O)(=O)NCc2cccnc2)cc1C(C)C	4555	12	2	0	0	2
Cc1cc(C)cc(NC(=O)COC(=O)c2cccc(S(=O)(=O)N3CCCCC3)c2)c1	9129	-2	-1	2	0	0
CC(=O)/C(N=Nc1cccc(C(F)(F)F)c1)=C(\C)O	4434	-2	-1	1	0	1
O=C(CCN1CCCO1)N1CCCC(Nc2cccc(F)c2)C1 (stereo unspecified)	3929	-8	-7	nt	-1	5
O=C(CSCc1ccccc1)NCc1ccc2c(c1)OCO2	2353	0	-6	1	0	-5
CN(C)CCCn1c(-c2ccccc2)nc(=S)c2c1CCCC2	19594*	-14	-32	0	?	-2
CCOc1ccccc1NC(=O)NC(C)c1ccc2c(c1)OCO2 (stereo unspecified)	5918	0	10	-1	-2	nt
O=C(CNCc1ccncc1)Nc1cc(S(=O)(=O)N2CCCCC2)ccc1Cl	20589*	1	5	0	10	4
COc1ccc(C(=O)Nc2ccc(-c3cn4ccsc4n3)cc2)cc1S(=O)(=O)N1CCOCC1	20320*	-10	4	1	?	-6
CN1/C(=C/C(=O)c2ccc(Cl)cc2)Sc2cc3c(cc21)OCO3	2510	1	-1	0	3	431*
O=C(O)/C(=C\c1ccc2ccccc2c1)c1cccc2ccccc12	4656	-3	-12	117*	0	-11
CC1=CC2=NC(=O)/C(=C\c3cccn3CCOc3cccc(C)c3)C(=N)N2O1	2510	-1	5	44*	0	-1
COc1cc2c(cc1OC)CN(C(=O)c1ccc([N+](=O)[O-])o1)CC2	3770	7	?	63*	-7	7
Cc1cc(N2CCC(C)CC2)c(F)cc1[N+](=O)[O-]	24078*	1	-2	-1	-1	-10
CCCCC(=O)NNC(=S)NC(=O)c1ccc(C)cc1	4505	-3	-7	95*	0	4
CCOC(=O)CNC(=O)Cn1cnc2c(nnn2-c2cccc(Cl)c2)c1=O	23372*	2	-3	1	-2	9
Cc1ccc(C(=O)CSc2nnc(COc3cc(C)cc(C)c3)o2)cc1	nt	nt	nt	-1	nt	-3
NC(=O)c1c(NC(=O)c2c(F)cccc2F)sc2c1CCN(Cc1ccccc1)C2	6169	2	-6	1	-1	2
O=C(NCCC1=CCCCC1)c1cnc2n(c1=O)CCS2	24855*	-9	-3	1	-3	6
CC(C)(C)CC(=O)NCCCCCCNC(=O)CC(C)(C)C	2224	-2	-2	-1	0	3
Cc1c(C(=O)O)oc2c1C(O)CCC2 (stereo unspecified)	11377	-11	-19	0	-4	0
CN(c1ccccc1)c1nc(-n2ccnc2)nc(-n2ccnc2)n1	4521	0	6	10	0	10
CCCc1cc(=O)oc2cc(OCC(=O)NCCc3ccc(S(N)(=O)=O)cc3)ccc12	4958	3	7	1	1	3
Cn1cc(C(=O)Nc2ccc(Cl)cc2)c(C(F)(F)F)n1	2188	1	-2	0	0	3
SMILES	Bead autofluor	Anthrax LF inh2	BoNT F protease	PfHsp40 yeast	BoNT-A LC inh2	MazF activator
COc1ccc(CNC(=O)[C@H](C)NC(=O)C2CCN(S(=O)(=O)c3ccc(C)cc3)CC2)cc1	18265*	-9	6	0	?	-2
N#Cc1ccc(NC(=O)Cn2cnc(S(=O)(=O)N3CCCCC3)c2)cc1	4273	-2	-2	1	-2	3
O=C1CC(=O)C(n2cncn2)C(c2c(F)cccc2Cl)C1 (stereo unspecified)	22544*	-1	4	1	2	2
CC(NC(=S)NCc1ccc(F)cc1)C12CC3CC(CC(C3)C1)C2 (stereo unspecified)	4747	-3	2	157*	0	-46
Cc1cc(Cl)c(S(=O)(=O)N2CCN(c3ccc(F)cc3)CC2)cc1OCC(=O)NC1CCCCC1	16526*	-4	-3	0	-1	4
O=C(CSc1nnc2scc(-c3ccccc3)n12)Nc1nsc(-c2ccc(Cl)cc2)n1	2910	0	-5	1	0	-2
CCSC1=C(C#N)C2(CCCCC2)C(C#N)=C(N)N1	4647	-3	0	-1	0	10

Bioassay records (PubChem BioAssay)
